Some test systems named below: NCI-H23 lung; NCI-H226 lung; NCI-H322M lung; HOP-62 NSCLC; NCI-H460 lung; HOP-92 NSCLC; NCI-H522 lung; A549/ATCC NSCLC; 786-0 renal; COLO 205 colon; DU-145 prostate; K-562 leukemia; MALME-3M melanoma; MDA-MB-231 breast; RXF 393 renal; SF-268 CNS; SF-295 CNS; SF-539 CNS; UACC-257 melanoma; M14 melanoma.
Common to all, as to assay: NCI-60 one-dose screen, 48 h (100 = growth as untreated, 0 = no growth, -100 = all killed)
Common to all, as to details: 10 µM unless noted

This is part of a sample that, as a whole, favours compounds with a hit. Of some 83,000 tested, about 20% had one in any assay.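 Method: cells in 96-well plates; compound added at one concentration; 48 h incubation; percent growth measured; values under 10 scored active.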 Values without a mark were called inactive. Calls of active or inactive are those of the source.

For `[O-][n+]1c2ccccc2[n+]([O-])c2c3ccccc3[nH]c21`, the growth in the assay on NCI-H23 lung is 71.5%; with NCI-H226 lung, -0.987% (active); in the assay on NCI-H322M lung, 66.9%; with HOP-62 NSCLC it was 26.2%; in the assay with NCI-H460 lung it was 5.29% (active); in the assay with HOP-92 NSCLC it was 66.5%. Besides, the growth in the assay with NCI-H522 lung was 57.5%; in the assay with A549/ATCC NSCLC, 30.6%; in the assay on 786-0 renal, 71%; with COLO 205 colon, 69.8%; in the assay on DU-145 prostate, 72.6%; in the assay on K-562 leukemia, 87.7%. In addition, the growth was 110% in the assay on MALME-3M melanoma; 75.9% in the assay on MDA-MB-231 breast; 99.6% in the assay on RXF 393 renal; 109% in the assay with SF-268 CNS; 69.7% in the assay on SF-295 CNS; 91.4% with SF-539 CNS. Also, the growth was -31.3% (active) in the assay with UACC-257 melanoma and 98.5% with M14 melanoma.

For the compound `O=C(N/N=C/[C@@H](O)[C@H](O)[C@H](O)CO)c1ccc(NC(=O)c2cccnc2)cc1`, the growth with NCI-H23 lung was 107%; in the assay on NCI-H226 lung, 99.9%; with NCI-H322M lung, 104%; with HOP-62 NSCLC, 102%; in the assay on NCI-H460 lung, 108%; in the assay with HOP-92 NSCLC, 103%. Moreover, the growth with NCI-H522 lung is 99.3%; in the assay with A549/ATCC NSCLC, 101%; in the assay on 786-0 renal, 106%; in the assay with COLO 205 colon, 107%; in the assay on DU-145 prostate it was 112%; in the assay with K-562 leukemia, 103%. Moreover, the growth with MALME-3M melanoma is 110%; in the assay on MDA-MB-231 breast it was 102%; in the assay with RXF 393 renal it was 109%; in the assay on SF-268 CNS it was 98.5%; in the assay on SF-295 CNS it was 101%; in the assay on SF-539 CNS it was 103%. The results for the growth in the assay on UACC-257 melanoma and with M14 melanoma were 100% and 106%, respectively.

For the compound `Cc1nc(/N=C(\N)NC(=O)Nc2cccc(Cl)c2)sc1C`, the growth was 73.2% in the assay on NCI-H23 lung; 90.2% in the assay on NCI-H226 lung; 92% in the assay with NCI-H322M lung; 71% with HOP-62 NSCLC; 66% with NCI-H460 lung; 89.5% in the assay with HOP-92 NSCLC. Further, the growth in the assay on NCI-H522 lung was 38.9%; in the assay on A549/ATCC NSCLC, 70.1%; in the assay on 786-0 renal, 97.8%; with COLO 205 colon, 67.3%; in the assay on DU-145 prostate, 90%; with K-562 leukemia it was 17%. The growth in the assay with MALME-3M melanoma was 62%; in the assay with MDA-MB-231 breast it was 87.9%; in the assay with RXF 393 renal, 87.8%; in the assay with SF-268 CNS it was 89.5%; with SF-295 CNS, 77.2%; with SF-539 CNS, 78.3%. In addition, the figures for the growth with UACC-257 melanoma and with M14 melanoma were 71.7% and 50.5%, respectively.

Regarding `O=C(Nc1ccc(Cl)cc1F)c1cc(Cl)ccc1O`, the growth in the assay on NCI-H23 lung was -20% (active); in the assay on NCI-H226 lung it was -9.16% (active); with NCI-H322M lung it was -11.1% (active); in the assay with HOP-62 NSCLC it was 7.55% (active); with NCI-H460 lung, -5.39% (active); in the assay with HOP-92 NSCLC it was -21.7% (active). Besides, the growth with NCI-H522 lung was -3.15% (active); with A549/ATCC NSCLC, 7.91% (active); in the assay on 786-0 renal it was -0.322% (active); in the assay with COLO 205 colon, 22.2%; in the assay with DU-145 prostate, 12.5%; in the assay with K-562 leukemia, 4.51% (active). Further, the growth with MALME-3M melanoma is -32.2% (active); with MDA-MB-231 breast, -34.5% (active); with RXF 393 renal, -12.7% (active); with SF-268 CNS, 7.67% (active); in the assay on SF-295 CNS, -69.5% (active); in the assay on SF-539 CNS, 4.82% (active). For the same compound, the growth in the assay with UACC-257 melanoma was -17.9% (active); in the assay on M14 melanoma, -12.3% (active).

Consider `Cc1cc2[nH]c(=O)c3c4ncccc4cn3c2cc1C`, for which the growth in the assay with NCI-H23 lung was 70%; in the assay with NCI-H226 lung, 51.8%; in the assay on NCI-H322M lung, 29.9%; in the assay on HOP-62 NSCLC it was 59%; in the assay on NCI-H460 lung it was -33.9% (active); with HOP-92 NSCLC it was 83.3%. The growth with NCI-H522 lung is -23.7% (active); in the assay on A549/ATCC NSCLC, 49.8%; in the assay with 786-0 renal it was 7.03% (active); in the assay on COLO 205 colon it was 14.8%; with DU-145 prostate it was 35.6%; in the assay with K-562 leukemia, 3.34% (active). Besides, the growth is 70.1% with MALME-3M melanoma; 28.8% in the assay on MDA-MB-231 breast; 18.1% in the assay on RXF 393 renal; 41.7% in the assay with SF-268 CNS; -14.7% (active) in the assay on SF-295 CNS; 26.7% in the assay with SF-539 CNS. Further, the figures for the growth with UACC-257 melanoma and in the assay with M14 melanoma were 108% and 67.3%, respectively.

Regarding `CCOC(=O)C1=C(N)Oc2c(sc3c(CC)cccc23)C1c1ccc(F)cc1` (stereo not given), the growth in the assay on NCI-H23 lung was 47%; in the assay on NCI-H226 lung it was 49.5%; in the assay with NCI-H322M lung, 67.2%; in the assay on HOP-62 NSCLC, 32%; in the assay on NCI-H460 lung, 17%; in the assay with HOP-92 NSCLC, 63.5%. The growth is 26.4% with NCI-H522 lung; 47.4% with A549/ATCC NSCLC; 35.4% in the assay with 786-0 renal; 51.1% in the assay on COLO 205 colon; 46.3% in the assay with DU-145 prostate; 10.7% in the assay with K-562 leukemia. Further, the growth in the assay on MALME-3M melanoma is 42.1%; with MDA-MB-231 breast, 73.1%; in the assay on RXF 393 renal, -4.56% (active); with SF-268 CNS, 48.9%; in the assay with SF-295 CNS, 11.8%; in the assay on SF-539 CNS it was 13.4%. For the same compound, the values for the growth with UACC-257 melanoma and in the assay on M14 melanoma were 55.7% and 38.2%, respectively.

For the compound `COc1ccc(/C=C(/C#N)n2nnc3cccc(F)c32)cc1`, the growth in the assay with NCI-H23 lung is 14.6%; with NCI-H226 lung, 60.4%; in the assay with NCI-H322M lung it was 25.2%; in the assay with HOP-62 NSCLC, 38.1%; in the assay with NCI-H460 lung it was 4.61% (active); in the assay with HOP-92 NSCLC, -2.46% (active). In addition, the growth was -24.6% (active) with NCI-H522 lung; 37% in the assay with A549/ATCC NSCLC; 10.6% in the assay on 786-0 renal; 1.85% (active) in the assay with COLO 205 colon; -10.7% (active) in the assay on DU-145 prostate; 12.8% with K-562 leukemia. In addition, the growth in the assay on MALME-3M melanoma is 32.5%; with MDA-MB-231 breast it was 0.925% (active); in the assay on RXF 393 renal, -37.9% (active); with SF-268 CNS, 28.2%; in the assay on SF-295 CNS it was 16%; with SF-539 CNS, -39.3% (active). Moreover, the growth in the assay with UACC-257 melanoma is 41.1%; in the assay with M14 melanoma, -27% (active).

Turning to `CCOC(=O)Nc1ccc(C(=O)/C=C/c2ccccc2)cc1`, the growth in the assay with NCI-H23 lung is 95%; with NCI-H226 lung, 79.2%; in the assay with NCI-H322M lung, 100%; in the assay on HOP-62 NSCLC it was 90.2%; in the assay on NCI-H460 lung it was 91.3%; in the assay with HOP-92 NSCLC, 70.2%. Moreover, the growth with NCI-H522 lung is 106%; in the assay on A549/ATCC NSCLC it was 54.4%; with 786-0 renal it was 87.1%; with COLO 205 colon, 127%; with DU-145 prostate it was 86.4%; in the assay with K-562 leukemia it was 24.2%. Also, the growth is 103% with MALME-3M melanoma; 95.9% in the assay with MDA-MB-231 breast; 36.8% in the assay on RXF 393 renal; 93.8% in the assay with SF-268 CNS; 106% with SF-295 CNS; 67.9% in the assay on SF-539 CNS. The figures for the growth with UACC-257 melanoma and with M14 melanoma were 115% and 79.2%, respectively.

The values are drawn from PubChem BioAssay (NCI).
